Nrf2 activator – qHTS of Nrf2 Activators. 410,000 tested, 0.31% active. AREc32 ARE-luciferase reporter (MCF7-derived line), luminescence, 24 h. AID 624171, 2012. Potency, µM (highest dose often 46.1 µM), for the others: at the top dose activation, hits mostly activators; note: potency is the fitted concentration of half-maximal effect; % of control where 0% means no effect; nearly all actives have a fitted effect of over 65% in size
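Luminescent ARE reporter assay in AREc32_Fluc cells: overnight plating at 37 deg C, 24 hr compound incubation, Steady-Glo added, 30 min RT before reading.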
Nrf2 block – Nrf2 qHTS screen for inhibitors; A549 ARE-Fluc reporter, luciferase luminescence, 18-24 h; Potency, µM (highest dose often 46 µM), for inactives: at the highest dose activity change, negative = inhibition, usual class: inhibitors; 360,000 tested, 2.1% active; note: potency is the fitted concentration of half-maximal effect; % is set by controls: 0 for no effect and ±100 for the full control effect; nearly all actives have a fitted effect of over 60% in size
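A549 ARE_Fluc cells, 5000/well, 5% FBS OPTI-MEM; compounds in dose-response, 18-24 h at 37 °C/5% CO2; CellTiter-Fluor viability read (Ex 405/Em 525), then BugLite luciferase luminescence = Nrf2 activity.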
p53 reactivator – qHTS assay for re-activators of p53 using a Luc reporter; AID 504706, 2011; 320,000 tested, 0.063% active; Potency, µM (doses to about 92.2 µM), inactives show at the top dose activity change, positive = activation, hits mostly activators; H1299 p53-A138V BP100-luciferase reporter, luminescence, 24 h; note: potency is the fitted concentration of half-maximal effect; % of control where 0% means no effect; nearly all actives have a fitted effect of over 45% in size
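H1299 (p53-null), stable ts p53-A138V + BP100-Luc; 1000 cells/well, Opti-MEM/10% FBS; cpd 4 pt, 1:5; 24 h, 37 deg C, 5% CO2; detection reagent 10 min RT; luminescence.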
A549 viability – Nrf2 qHTS screen for inhibitors: counterscreen for cytotoxicity. AID 504648, 2011. A549 ARE-Fluc cells, CellTiter-Fluor viability, 18-24 h. Potency, µM (doses to about 46 µM), for the others: top-dose activity change, negative = cytotoxicity, usual class: inhibitors. 390,000 tested, 0.16% active; note: potency is the fitted concentration of half-maximal effect; % is set by controls: 0 for no effect and ±100 for the full control effect
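A549 ARE-Fluc cells in 5% FBS OPTI-MEM, 5000 cells/well, rested 2 h then exposed to compounds in concentration-response for 18-24 h at 37 °C. Viability by CellTiter-Fluor fluorescence (Ex 405/Em 525) after 30 min; luciferase luminescence (BugLite, 15 min, RT) read afterwards.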
ClpP mod – qHTS Assay for Activators of ClpP; ATP-dependent Clp protease proteolytic subunit (Bacillus subtilis (strain 168)), P80244; 340,000 tested, 1.9% active; purified B. subtilis ClpP, FRET peptide cleavage, 20 min; Potency, µM (doses to about 57.5 µM), inactives show top-dose activity change, negative = active; active = well fitted falling curve with a large enough effect; inconclusive = small, poorly fitted or top-dose-only effect; inactive = no such curve, though single readings can be large or run the other way; note: potency is the fitted concentration of half-maximal effect; the source files actives as falling curves though it sought activators and does not explain the sign; nearly all actives have a fitted effect of over 65% in size
Target sequence (P80244 whole entry, looked up): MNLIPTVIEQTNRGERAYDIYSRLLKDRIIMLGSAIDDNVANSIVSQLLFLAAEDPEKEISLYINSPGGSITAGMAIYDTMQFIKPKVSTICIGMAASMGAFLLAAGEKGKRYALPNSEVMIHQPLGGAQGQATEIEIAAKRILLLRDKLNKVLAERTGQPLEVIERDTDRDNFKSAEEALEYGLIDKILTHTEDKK
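Purified B. subtilis ClpP, 10 microg/mL final in Tris/HCl pH8 with KCl, BSA, glycerol and Tween-20, cleaved an Abz/nitrotyrosine-quenched decapeptide. Fluorescence (ex 320, em 430) was read at 0 and 20 min at room temperature. Delta was normalized to 5.8 microM ADEP and DMSO/no-enzyme controls.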
miR-21 reporter – qHTS Assay for Modulators of miRNAs and/orActivators of miR-21 | HeLa miR-21 FLuc reporter, luciferase, 48 h | 340,000 tested, under 10 active | Potency, µM (doses to about 38.3 µM), for the others: at the highest dose activity change, positive = activation, actives largely listed as activators;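 note: % of control where 0% means no effect; miR-21 action dims this reporter so a rising signal means less miR-21 action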
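Using DMEM plus 10% FBS, HeLa miR-21-FLuc cells are incubated with test compounds (final up to about 40uM) for 48 hours; firefly luciferase signal is then imaged following reagent-mediated lysis.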
Numbers without * were called inactive; ? = inconclusive; . = no result given; ! = not active in a repeat; [ ] = another dose, or the depositor's remark. A selection: hits, their analogues and other compounds. The true share with any hit is near 3.7%. Unless noted, calls come from the whole dose curve; as a rule, active = well fitted curve in the direction sought with a large enough effect; inconclusive = small, poorly fitted or top-dose-only effect, or another doubt; inactive = no such curve, though single readings can be large; an effect the other way counts as inactive or inconclusive.

SMILES	Nrf2 activator	Nrf2 block	p53 reactivator	A549 viability	ClpP mod	miR-21 reporter
O=C1c2ccccc2C2(c3ccccc3)N1CCN2C(=O)C(Cl)(Cl)Cl (stereo not given)	0%	-25%	-4%	-16%	-1%	9%
Cc1ccc(C)c(OCC(=O)Nc2ccncc2)c1	2%	5.2µM*	.	3%	-4%	4%
C=CCNC(=S)NNC(=O)c1ccc(OCCC)cc1	0%	-3%	10%	-7%	8%	-9%
COc1ccccc1Nc1nc2cc(C)ccc2cc1C#N	9%	-2%	3%	1%	.	3%
Cn1c(SCC(=O)Nc2nc3ccccc3s2)ncc(C(=O)Nc2ccc(Cl)cc2)c1=O	6%	.	.	0%	22µM*	-23%
CCN(CC)S(=O)(=O)c1ccc(NC(=O)c2c(C)oc3ncnc(N4CCOCC4)c23)cc1	0%	1%	.	-6%	1%	4%
C=CCNc1nc(N2CCCC2)nc2ccccc12	4%	.	-18%	?	32µM*	17%
CCOC(=O)CNc1c(-c2ccc(OC)cc2)nc2ccc(Cl)cn12	3%	?	?	0%	-9%	-35%
O=C(O)c1cc(O)c2c(c1)[C@H]([C@H]1c3cc(C(=O)O)cc(O)c3C(=O)c3c(O[C@@H]4O[C@H](CO)[C@@H](O)[C@H](O)[C@H]4O)cccc31)c1cccc(OC3O[C@H](CO)[C@@H](O)[C@H](O)[C@H]3O)c1C2=O (stereo not given in full)	-1%	?	3%	16µM*	-11%	.
CN1CCCN=C1/C=C/c1cccs1	0%	3%	15%	2%	?	-1%
CNc1ccc(Br)cc(C(=O)/C=C/c2ccc(OC)cc2)c1=O	?	0%	1%	0%	0%	9%
CCOc1cccc(C(=O)Nc2cc(C)c(O)c(-c3nc4ncccc4o3)c2)c1	4%	20%	.	-1%	-3%	0%
O=C(c1nn2c(C(F)(F)F)cc(-c3ccc(F)cc3)nc2c1Cl)N1CCOCC1	4%	-1%	-1%	2%	-4%	0%
CCOC(=O)N1CCN(CC(O)COCc2ccc(Cl)cc2)CC1 (stereo not given)	0%	.	-4%	-3%	14µM*	0%
Cn1nc(C(F)(F)F)c(C(=O)Nc2ccc(F)cc2F)c1Sc1cccc(Cl)c1	0%	18µM*	0%	?	-3%	0%
Oc1ccccc1-n1nc2ccc3nonc3c2n1	10µM*	-1%	3%	1%	1%	-20%
CC1CCN(S(=O)(=O)c2ccc3nc(Nc4cccc(F)c4)ccc3c2)CC1	0%	21µM*	.	?	5%	22%
CC(C)(C)OC(=O)NCCCNc1ncnc2ccc(-c3ccc4c(c3)OCO4)cc12	.	-4%	.	-5%	.	.
COc1ccc(-c2noc(C3CC(=O)N(c4ccc5c(c4)OCCO5)C3)n2)c(OC)c1 (stereo not given)	4%	?	.	-3%	1%	-2%
CN(C)c1cc[n+](CC(=O)Nc2ccc(OC(F)F)cc2)cc1	2%	23µM*	6%	-7%	-1%	16%
COc1cc(-c2nc3c(c(C)nn3-c3ccccc3)c3cc(OC)c(OC)cc23)ccc1O	0%	.	-5%	5%	7.9µM*	-7%
CCOc1ccccc1C(=O)N(C)Cc1cc2cc(OC)ccc2[nH]c1=O	3%	-1%	-10%	-9%	32µM*	-19%
Cc1cccc2sc(NC(=O)C3c4ccccc4Oc4ccccc43)nc12	0%	21µM*	-4%	-11%	-23%	0%
O=C(Nc1ccc(F)cc1F)c1cc2n(n1)C(C(F)(F)F)C1CCCCC1N2 (stereo not given)	2%	.	?	-1%	28µM*	-43%
CC1CCCCN1Cc1c(O)ccc2c(=O)c(-c3ccc(Cl)cc3)c(C(F)(F)F)oc12 (stereo not given)	-1%	2%	.	8%	-2%	0%
SMILES	Nrf2 activator	Nrf2 block	p53 reactivator	A549 viability	ClpP mod	miR-21 reporter
CC1CCN(S(=O)(=O)c2ccc(NC(=O)Cc3ccc(S(=O)(=O)N4CCOCC4)s3)cc2)CC1	0%	?	-3%	-4%	.	.
COc1cccc(C(=O)NCC(=O)OCc2cc(=O)n3nc(C)sc3n2)c1	0%	?	.	4%	-6%	-4%
COc1ccccc1-c1c(C)nn2c(N3CCCCCC3)cc(C)nc12	-1%	26µM*	-13%	?	-8%	?
CCCC(=O)NC(c1cccs1)c1cc([N+](=O)[O-])c2cccnc2c1O (stereo not given)	0%	21µM*	?	?	-2%	-1%
COc1ccc(C2=C(Nc3ccc(Br)c(C)c3)c3ccccc3C2=O)cc1	0%	?	.	?	1%	23%
CCCn1nc(NC(=O)c2cccs2)c2cc3ccccc3nc21	0%	18µM*	0%	.	-5%	0%
Cc1ccsc1C1NC(=O)c2ccccc2N1 (stereo not given)	3%	?	11%	-27%	16µM*	-32%
O=C(Cn1cnc2c(nnn2Cc2ccc(F)cc2)c1=O)N1CCN(c2ccccc2)CC1	0%	1%	-4%	?	25µM*	2%
O=C(O)c1ccc(S(=O)(=O)N2CCCc3ccccc32)cc1	0%	0%	2%	1%	-1%	2%
O=C(/C=C/Nc1ccc(F)c(Cl)c1)c1ccccc1	11µM*	?	?	2%	-6%	-58%
O=C(Nc1ccccc1)c1ccc(-c2ccc(Br)cc2)o1	7%	?	?	.	-4%	-48%
COc1ccc(CCNS(=O)(=O)c2ccc(N3CCCC3=O)cc2)cc1	1%	26µM*	.	-11%	-2%	.
COC(=O)c1ccc(NC(=O)CSc2nc3cccnc3n2C)cc1	0%	?	4%	-7%	-1%	-3%
CC(=O)c1cccc(NC(=O)C(Cc2ccccc2)NS(=O)(=O)c2ccc(Br)s2)c1 (stereo not given)	-1%	11%	.	0%	-2%	-6%
Cc1cc(NCCN(C)C)n2nc(-c3cccs3)cc2n1	0%	-1%	?	-4%	28µM*	-6%
Cc1ccc(C)c(Nc2nc3nonc3nc2Nc2cccc(C)c2C)c1	1%	5.8µM*	.	?	-2%	?
COc1ccc(CNC(=O)c2c[nH]c3ccccc3c2=O)cc1	1%	-11%	.	-10%	-1%	-5%
